Measurements taken from PMC7862700, “An all-to-all approach to the identification of sequence-specific readers for epigenetic DNA modifications on cytosine”.

What was measured:
Assay in all cases: DAPPL (digital affinity profiling via proximity ligation, sequencing); 10 mM Tris-HCl pH 7.5, 50 mM NaCl, 1 mM DTT, 4% glycerol, room temperature, 30 min; GST-TFs on glutathione beads, 16-mer random dsDNA library, 0.1% formaldehyde crosslink after washing; high values mean tight binding
Details in all cases: protein: recombinant; tags: N-terminal GST; dsDNA, one strand shown
[1] = target: T1, ERG (Homo sapiens, UniProt P11308 1-479)
T1 sequence: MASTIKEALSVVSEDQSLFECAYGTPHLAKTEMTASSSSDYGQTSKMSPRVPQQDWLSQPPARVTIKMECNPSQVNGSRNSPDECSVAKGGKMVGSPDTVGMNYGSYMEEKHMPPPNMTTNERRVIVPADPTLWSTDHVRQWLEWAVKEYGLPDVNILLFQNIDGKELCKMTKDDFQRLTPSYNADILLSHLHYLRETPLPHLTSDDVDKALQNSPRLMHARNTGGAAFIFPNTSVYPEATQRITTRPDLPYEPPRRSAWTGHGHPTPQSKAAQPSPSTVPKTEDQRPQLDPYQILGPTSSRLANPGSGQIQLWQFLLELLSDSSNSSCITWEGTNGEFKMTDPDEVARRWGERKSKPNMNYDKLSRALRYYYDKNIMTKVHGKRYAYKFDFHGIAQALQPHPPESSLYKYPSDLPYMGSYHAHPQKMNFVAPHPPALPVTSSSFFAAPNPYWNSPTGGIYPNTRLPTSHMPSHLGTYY
Outline: (§1)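 GST fusions of human transcription factors were expressed in yeast and captured with glutathione beads. Once given DNA barcodes and pooled alongside a tag-only sample, they were incubated for 30 min at room temperature with 200 nmole of a random double-stranded 16-mer DNA library in Tris/NaCl/DTT/glycerol buffer, then washed, crosslinked (0.1% formaldehyde), proximity-ligated, PCR-amplified and sequenced on an Illumina NextSeq500. The binding signal of each hexamer is its read frequency for a factor divided by its frequency for the tag-only sample.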

[2] = target: ELF1 (Homo sapiens, UniProt P32519 1-619)
Outline: as §1

[3] = target: T2, FEV (Homo sapiens, UniProt Q99581 1-238)
T2 sequence: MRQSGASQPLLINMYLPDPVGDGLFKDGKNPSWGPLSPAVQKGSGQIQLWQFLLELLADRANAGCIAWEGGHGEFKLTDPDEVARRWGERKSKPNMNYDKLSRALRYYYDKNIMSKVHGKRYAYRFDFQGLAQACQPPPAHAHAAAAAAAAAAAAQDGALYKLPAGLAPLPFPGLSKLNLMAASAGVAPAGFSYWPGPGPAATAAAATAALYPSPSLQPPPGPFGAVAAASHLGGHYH
Outline: as §1

[4] = target: ETV5 (Homo sapiens, UniProt P41161 1-510)
Outline: as §1

[5] = target: ELF4 (Homo sapiens, UniProt Q99607 1-663)
Outline: as §1

[6] = target: T3, ELF3 (Homo sapiens, UniProt P78545 1-371)
T3 sequence: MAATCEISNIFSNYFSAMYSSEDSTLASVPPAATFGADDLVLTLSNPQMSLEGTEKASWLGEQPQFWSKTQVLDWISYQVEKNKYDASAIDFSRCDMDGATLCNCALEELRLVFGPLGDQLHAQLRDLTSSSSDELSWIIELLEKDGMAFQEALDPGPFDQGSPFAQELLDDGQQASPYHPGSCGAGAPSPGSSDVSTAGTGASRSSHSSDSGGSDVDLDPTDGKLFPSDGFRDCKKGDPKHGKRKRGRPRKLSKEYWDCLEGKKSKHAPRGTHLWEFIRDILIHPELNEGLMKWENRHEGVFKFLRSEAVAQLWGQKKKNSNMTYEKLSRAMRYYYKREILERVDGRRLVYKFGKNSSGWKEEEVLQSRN
Outline: as §1

[7] = target: T4, ETV3L (Homo sapiens, UniProt Q6ZN32 1-361)
T4 sequence: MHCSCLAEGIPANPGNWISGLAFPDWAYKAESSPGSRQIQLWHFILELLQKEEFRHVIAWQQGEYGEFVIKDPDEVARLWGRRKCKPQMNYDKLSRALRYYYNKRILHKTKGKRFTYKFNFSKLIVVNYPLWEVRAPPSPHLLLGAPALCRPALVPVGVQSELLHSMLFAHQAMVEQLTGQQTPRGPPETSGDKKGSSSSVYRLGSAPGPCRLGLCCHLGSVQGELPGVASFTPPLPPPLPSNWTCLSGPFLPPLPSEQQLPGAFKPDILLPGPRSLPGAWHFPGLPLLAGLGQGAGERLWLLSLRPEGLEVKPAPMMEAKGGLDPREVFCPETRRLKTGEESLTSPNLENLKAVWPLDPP
Outline: as §1

[8] = target: T5, ETV7 (Homo sapiens, UniProt Q9Y603 1-341)
T5 sequence: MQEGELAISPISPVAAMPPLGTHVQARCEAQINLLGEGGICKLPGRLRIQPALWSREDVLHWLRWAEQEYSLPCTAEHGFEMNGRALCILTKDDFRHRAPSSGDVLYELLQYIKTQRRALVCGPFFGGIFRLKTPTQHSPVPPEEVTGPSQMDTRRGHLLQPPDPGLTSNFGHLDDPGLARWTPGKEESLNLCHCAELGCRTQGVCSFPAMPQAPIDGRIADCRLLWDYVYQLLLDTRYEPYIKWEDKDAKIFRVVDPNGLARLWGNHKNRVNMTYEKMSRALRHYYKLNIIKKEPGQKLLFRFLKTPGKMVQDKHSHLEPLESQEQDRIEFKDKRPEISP
Outline: as §1

[9] = target: ETV6 (Homo sapiens, UniProt P41212 1-452)
Outline: as §1

Sequence of ETV5 (P41161 whole entry): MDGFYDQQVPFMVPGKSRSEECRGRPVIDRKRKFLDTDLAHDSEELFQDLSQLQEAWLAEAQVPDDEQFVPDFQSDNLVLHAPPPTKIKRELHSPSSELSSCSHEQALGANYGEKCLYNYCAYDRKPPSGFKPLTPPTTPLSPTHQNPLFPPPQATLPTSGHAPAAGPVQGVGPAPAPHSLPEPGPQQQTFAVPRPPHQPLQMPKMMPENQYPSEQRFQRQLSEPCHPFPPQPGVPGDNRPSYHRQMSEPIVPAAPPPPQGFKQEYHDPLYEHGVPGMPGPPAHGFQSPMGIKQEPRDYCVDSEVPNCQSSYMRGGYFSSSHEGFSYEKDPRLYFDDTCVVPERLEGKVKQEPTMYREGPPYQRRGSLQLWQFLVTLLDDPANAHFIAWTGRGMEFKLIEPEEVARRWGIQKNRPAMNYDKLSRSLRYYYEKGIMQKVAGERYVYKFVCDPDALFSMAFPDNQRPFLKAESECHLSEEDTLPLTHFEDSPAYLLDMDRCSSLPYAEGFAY
Sequence of ELF1 (P32519 whole entry): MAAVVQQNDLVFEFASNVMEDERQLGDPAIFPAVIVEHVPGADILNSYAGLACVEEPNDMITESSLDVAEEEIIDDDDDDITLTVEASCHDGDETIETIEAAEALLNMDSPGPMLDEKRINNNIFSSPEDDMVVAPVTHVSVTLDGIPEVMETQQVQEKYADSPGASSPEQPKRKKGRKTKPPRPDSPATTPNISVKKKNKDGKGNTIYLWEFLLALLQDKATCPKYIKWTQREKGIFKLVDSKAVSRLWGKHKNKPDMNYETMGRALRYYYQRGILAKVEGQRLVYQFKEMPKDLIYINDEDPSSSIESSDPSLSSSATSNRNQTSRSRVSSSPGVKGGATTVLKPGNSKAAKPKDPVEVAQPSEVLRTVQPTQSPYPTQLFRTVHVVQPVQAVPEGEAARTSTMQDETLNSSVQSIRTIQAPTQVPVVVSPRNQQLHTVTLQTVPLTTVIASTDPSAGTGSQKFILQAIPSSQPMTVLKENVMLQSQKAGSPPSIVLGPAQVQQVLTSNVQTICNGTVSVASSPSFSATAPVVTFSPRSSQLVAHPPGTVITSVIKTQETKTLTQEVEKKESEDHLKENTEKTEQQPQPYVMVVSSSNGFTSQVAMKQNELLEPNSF
Sequence of ETV6 (P41212 whole entry): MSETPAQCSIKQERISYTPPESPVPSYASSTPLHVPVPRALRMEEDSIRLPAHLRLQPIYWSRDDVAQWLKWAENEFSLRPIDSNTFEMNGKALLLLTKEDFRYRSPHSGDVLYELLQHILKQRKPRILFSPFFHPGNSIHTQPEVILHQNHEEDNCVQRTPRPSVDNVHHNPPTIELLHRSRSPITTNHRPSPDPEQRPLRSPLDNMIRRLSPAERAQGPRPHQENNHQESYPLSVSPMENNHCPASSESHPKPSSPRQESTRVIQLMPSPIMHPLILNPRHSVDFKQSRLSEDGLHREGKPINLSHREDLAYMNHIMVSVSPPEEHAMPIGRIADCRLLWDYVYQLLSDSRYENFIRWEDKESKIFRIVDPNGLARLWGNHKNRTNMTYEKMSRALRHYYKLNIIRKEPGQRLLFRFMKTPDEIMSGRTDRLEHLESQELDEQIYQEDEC
Sequence of ELF4 (Q99607 whole entry): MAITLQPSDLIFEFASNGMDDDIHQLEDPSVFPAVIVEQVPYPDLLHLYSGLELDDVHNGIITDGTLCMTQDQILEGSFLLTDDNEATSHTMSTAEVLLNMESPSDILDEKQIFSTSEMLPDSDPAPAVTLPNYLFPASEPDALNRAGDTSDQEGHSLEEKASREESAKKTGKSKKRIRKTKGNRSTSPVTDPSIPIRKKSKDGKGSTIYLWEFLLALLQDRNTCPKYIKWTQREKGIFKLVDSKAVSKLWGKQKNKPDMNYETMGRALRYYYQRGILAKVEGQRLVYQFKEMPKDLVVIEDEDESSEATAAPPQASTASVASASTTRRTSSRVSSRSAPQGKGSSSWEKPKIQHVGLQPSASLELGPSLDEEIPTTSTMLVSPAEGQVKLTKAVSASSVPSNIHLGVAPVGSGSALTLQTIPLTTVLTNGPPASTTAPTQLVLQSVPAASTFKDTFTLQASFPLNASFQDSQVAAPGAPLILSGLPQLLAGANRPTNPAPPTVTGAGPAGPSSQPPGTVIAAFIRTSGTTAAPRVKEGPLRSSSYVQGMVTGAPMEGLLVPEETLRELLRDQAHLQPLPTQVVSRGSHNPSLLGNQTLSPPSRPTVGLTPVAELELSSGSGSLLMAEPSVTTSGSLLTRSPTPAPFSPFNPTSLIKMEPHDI

Q: With ACTCAG as the sequence, how does the binding signal [1] read?
A: The binding signal was 1.06 fold enrichment (6-mer frequency, TF over GST control).

Q: And the binding signal [2]?
A: The binding signal was 1.07 fold enrichment (6-mer frequency, TF over GST control).

Q: What about the binding signal [3] of the same sequence?
A: Its binding signal is 1.02 fold enrichment (6-mer frequency, TF over GST control).

Q: And the binding signal [4]?
A: The binding signal was 1.03 fold enrichment (6-mer frequency, TF over GST control).

Q: And the binding signal [5]?
A: Its binding signal is 1.08 fold enrichment (6-mer frequency, TF over GST control).

Q: What about the binding signal [6] of the same sequence?
A: The binding signal was 1.02 fold enrichment (6-mer frequency, TF over GST control).

Q: What about the binding signal [7] of the same sequence?
A: Its binding signal is 1.01 fold enrichment (6-mer frequency, TF over GST control).

Q: What about the binding signal [8] of the same sequence?
A: Its binding signal is 1.05 fold enrichment (6-mer frequency, TF over GST control).

Q: What about the binding signal [9] of the same sequence?
A: Its binding signal is 1.05 fold enrichment (6-mer frequency, TF over GST control).
